Experimental data reported in PubChem BioAssay (NCI).
Compounds without any hit were thinned out: in the full panel of roughly 83,000, 20% have a hit.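 96-well plates, one dose, 48 hours. Percent growth reported; active if below 10.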 Unmarked numbers belong to inactive results. Calls of active or inactive are those of the source.

These compounds were tested on COLO 205 colon (assay: NCI-60 one-dose screen, 48 h (100 = growth as untreated, 0 = no growth, -100 = all killed)). Conditions: 10 µM unless noted.

SMILES | growth
COc1cccc(CC(C)=C(c2ccc(OCCN(C)C)cc2)c2ccc(OCCN(C)C)cc2)c1 | -70.5% (active)
S=c1[nH]nc(-c2cc3ccc2CCc2ccc(cc2)CC3)n1C1CC1 | 113%
COc1ccc(Nc2[nH]n3c(=O)cc(-c4ccccc4)nc3c2C(=O)Nc2ccc(C)cc2)c(OC)c1 | 98%
O=c1[nH]c2ccc(Br)cc2c2c1C(c1ccc(Cl)cc1)c1c(ncn3nc(-c4ccco4)nc13)O2 (stereo not drawn) | 91%
COc1cc(/C=C/C(=O)N2CCN(C(=O)/C=C/c3cc(OC)c(OC)c(OC)c3)CC2)cc(OC)c1OC | 109%
CCN(CC)CCOC(=O)C(c1ccccc1)(c1ccccc1)C(C)C | 66.3%
C=C[C@@H]1C[C@H](O)Cc2c(C)cc(C)cc2N1 | 106%
N=C(N)c1ccc(-c2cc(Cl)cc(Cl)c2)cn1 | 19.5%
CCCCCCCCCCCCNC(=O)[C@H]1CSC(c2ccsc2)N1 (stereo partly drawn) | 84%
O=C(NCc1cn(Cc2cccc(Oc3ccccc3)c2)nn1)c1cccnc1Nc1ccc(F)cc1 | 70.7%
CCN1CCN(CC(=O)N2c3cccc4cccc(c34)N(C(=O)CN3CCN(CC)CC3)C2c2cn(-c3ccccc3)nc2-c2cccc([N+](=O)[O-])c2)CC1 | -66.9% (active)
O=S(=O)(NCCCNc1nccc(-n2ccc3cccnc32)n1)c1ccc(Br)cc1 | 114%
COC(=O)C(Sc1ccc(Cl)cc1)C1SC(=S)N(Cc2ccccc2)C1=O (stereo not drawn) | 117%
Cc1ccc2[nH]c(=O)c3c(c2c1)Oc1ncn2nc(-c4ccco4)nc2c1C3c1ccc(Cl)cc1 (stereo not drawn) | 109%
c1ccc(-c2cn(-c3ccccc3)c(-c3ccccc3)n2)cc1 | 95.2%
CCN(CC)CCCC(C)Nc1c2ccc(Cl)cc2nc2cc(OC)c(OC)cc12 (stereo not drawn) | -33.6% (active)
CN(C)c1cccc2c(S(=O)(=O)/N=C(\N)Nc3nc4ccccc4s3)cccc12 | 85.6%
O=C(Nc1ccc(Cl)c(Cl)c1)NS(=O)(=O)c1cnccc1Oc1ccc(F)cc1 | 90.4%
Cc1ccc2nc(Cl)cc(=O)n2c1 | 108%
Cn1ccc(=O)c(S(N)(=O)=O)c1 | 117%
COc1ccc(-c2c(N)n[nH]c2-c2cc3c(c(OC)c2OC)OCO3)cc1 | 101%
CC(=O)Oc1csc(N(C(C)=O)c2cccc(C(F)(F)F)c2)n1 | 107%
COc1ccc(/C=C\c2cc(OC)c(OC)c(OC)c2)cc1OC(=O)c1cccc(Cn2cc(CCOC(=O)c3cccc(Cn4nnc5c4C(=O)c4ccccc4C5=O)c3)nn2)c1 | -25.2% (active)
